Here are results for 15 molecules from PubChem BioAssay (NCATS).

Experiment [1] is described as follows: Quantitative High-Throughput drug screen in 47 multiple myeloma cell lines against the NCATS MIPE library collection: KMS34_JCRB cell viability assay (AID 1918985). Also: nearly all actives have a fitted effect of over 40% in size. In a few lines: (§1)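 MIPE 4.0 approved/investigational drugs; 500 cells/well; 48 h 37 °C humidified 5% CO2; CTG luminescence readout; DMSO = 100%, media = 0% viability.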
The nature of experiment [2]: Quantitative High-Throughput drug screen in 47 multiple myeloma cell lines against the NCATS MIPE library collection: OCIMY7_PLB cell viability assay (AID 1918987). Also: nearly all actives have a fitted effect of over 65% in size. The method in brief:
as §1

The nature of experiment [3]: Quantitative High-Throughput drug screen in 47 multiple myeloma cell lines against the NCATS MIPE library collection: OCIMY5_PLB cell viability assay (AID 1918988). Also: nearly all actives have a fitted effect of over 65% in size. In a few lines:
as §1

Experiment [4] in a line: Quantitative High-Throughput drug screen in 47 multiple myeloma cell lines against the NCATS MIPE library collection: OPM1_PLB cell viability assay (AID 1918989). Also: nearly all actives have a fitted effect of over 40% in size. The method in brief: as §1
Experiment [5] in a line: Quantitative High-Throughput drug screen in 47 multiple myeloma cell lines against the NCATS MIPE library collection: SKMM1_PLB cell viability assay (AID 1919863). Also: nearly all actives have a fitted effect of over 35% in size. Conditions: SKMM1 myeloma viability, CellTiter-Glo ATP, 48 h; viability: stronger effect = lower value. The method in brief: as §1
(Cellular ATP, detected with luciferase, serves as a proxy for viable cell number.)

Experiment [6] is described as follows: Quantitative High-Throughput drug screen in 47 multiple myeloma cell lines against the NCATS MIPE library collection: U266_ATCC cell viability assay (AID 1919864). Also: nearly all actives have a fitted effect of over 35% in size.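 As to viability (% of DMSO control): 0% = media-only wells without cells and 100% = DMSO-only wells.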 In a few lines: as §1
Experiment [7] is described as follows: Quantitative High-Throughput drug screen in 47 multiple myeloma cell lines against the NCATS MIPE library collection: PCM6_Riken cell viability assay (AID 1919870). Also: nearly all actives have a fitted effect of over 30% in size. In a few lines: as §1
Experiment [8] is described as follows: Quantitative High-Throughput drug screen in 47 multiple myeloma cell lines against the NCATS MIPE library collection: L363_DSMZ cell viability assay (AID 1918984). Also: nearly all actives have a fitted effect of over 40% in size. The method in brief:
as §1

A short description of experiment [9]: Quantitative High-Throughput drug screen in 47 multiple myeloma cell lines against the NCATS MIPE library collection: XG6_PLB cell viability assay (AID 1919865). Also: nearly all actives have a fitted effect of over 40% in size. In a few lines: as §1
A short description of experiment [10]: Quantitative High-Throughput drug screen in 47 multiple myeloma cell lines against the NCATS MIPE library collection: UTMC2_PLB cell viability assay (AID 1919868). Also: nearly all actives have a fitted effect of over 55% in size.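 As to viability (% of DMSO control): 100% = DMSO-only wells and 0% = media-only wells without cells.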 Conditions: CellTiter-Glo ATP luminescence, 48 h; viability (% of DMSO control): at 45.8 µM (top of the series). In a few lines:
as §1

SMILES strings stand for the structures. Inconclusive results are not listed. Unmarked numbers belong to inactive results. Active and inactive are the calls of the source. Calls follow the shape of the dose curve; as a rule, active = well fitted cell-killing curve with a large enough effect; inconclusive = small, poorly fitted or top-dose-only effect, or effect the other way; inactive = no such curve, though single readings can be large or run the other way.
Potency is read from the fitted curve at half-maximal effect.

As usually defined, the viability is a read-out of living cells in per cent, often relative to untreated cells. In the case of `CN(C)CCc1ccc(O)cc1`, the Potency entry in experiment [1], in experiment [2], in experiment [3], in experiment [4], in experiment [6] and in [7] was “inactive” throughout. Further, in experiment [5], the viability was 107%.
As for `COC[C@H]1OC(=O)c2coc3c2[C@@]1(C)C1=C(C3=O)C2CCC(=O)[C@@]2(C)C[C@H]1OC(C)=O` (some centres not stated), the Potency in experiment [8] is 11800 nM (active); in experiment [1], 7430 nM (active); in experiment [2] it was 743 nM (active); in [3] it was 14800 nM (active); in [4], 833 nM (active); in experiment [5], 2960 nM (active). The Potency in [6] is 20900 nM (active); in [9] it was 4180 nM (active); in [10], 264 nM (active); in experiment [7] it was 3320 nM (active).
As for `COC1(CS(=O)c2ccccc2)CCN(CCc2c[nH]c3ccc(F)cc23)CC1` (configuration not stated), the Potency entry in experiment [1], in experiment [6], in experiment [10] and in experiment [7] was “inactive” throughout. Further, the viability in [5] is 116%. Also, the Potency in [9] is 16600 nM (active).
With `CN(C)CCN(C)CCc1ccc(Cl)c(Cl)c1`, the Potency entry in [3], in experiment [4], in experiment [9] and in experiment [10] was “inactive” in each case.
Turning to `CNC(=O)N1N=C(c2ccc(N)cc2)c2cc3c(cc2CC1C)OCO3` (configuration not stated), the Potency in experiment [8] is 5260 nM (active); in experiment [2], 1480 nM (active); in [3], 3720 nM (active); in experiment [4] it was 4690 nM (active); in experiment [5], 5260 nM (active); in [6], 3720 nM (active). Besides, the Potency in experiment [9] was 7430 nM (active); in [7] it was 13200 nM (active).
For `C=C(C)[C@H]1Cc2c(ccc3c2O[C@@H]2COc4cc(OC)c(OC)cc4[C@@H]2C3=O)O1`, the Potency in [8] is 148 nM (active); in experiment [2], 1050 nM (active); in [3] it was 833 nM (active); in experiment [4] it was 7430 nM (active); in experiment [6], 332 nM (active); in experiment [9] it was 526 nM (active). The Potency in experiment [10] is 332 nM (active).
For `Cn1cc(C2=C(c3cn(C4CCN(Cc5ccccn5)CC4)c4ccccc34)C(=O)NC2=O)c2ccccc21`, the Potency is 833 nM (active) in [8]; 10500 nM (active) in experiment [1]; 3720 nM (active) in experiment [2]; 7430 nM (active) in experiment [3]; 16600 nM (active) in [4]; 2960 nM (active) in [9]. Moreover, the Potency in experiment [7] was 9350 nM (active). Further, in experiment [5], the viability is 86.1%.
As for `Cc1sc2c(c1C)C(c1ccc(Cl)cc1)=N[C@@H](CC(=O)OC(C)(C)C)c1nnc(C)n1-2`, the Potency in [8] was 132 nM (active); in experiment [1], 235 nM (active); in experiment [3], 132 nM (active); in experiment [4], 74.3 nM (active); in experiment [5] it was 372 nM (active); in experiment [6], 148 nM (active). For the same molecule, the Potency in [9] was 7430 nM (active); in experiment [10] it was 662 nM (active); in experiment [7] it was 2960 nM (active).
With `C[C@@H]1[C@@H](CC(C[C@H]2O[C@@H]3O[C@]4(C)CC[C@@H]5[C@H](C)CC[C@@H]([C@H]2C)[C@@]35OO4)C[S+](=O)([O-])c2ccc(COC(=O)N(C)C)cc2)O[C@@H]2O[C@]3(C)CC[C@H]4[C@H](C)CC[C@@H]1[C@@]24OO3` (some centres not stated), the Potency is 46.9 nM (active) in [8]; 74.3 nM (active) in experiment [1]; 83.3 nM (active) in experiment [2]; 209 nM (active) in [3]; 372 nM (active) in experiment [4]; 166 nM (active) in experiment [5]. In addition, the Potency in experiment [6] is 372 nM (active); in [9], 264 nM (active); in [10], 187 nM (active); in experiment [7] it was 418 nM (active).
With `Fc1ccc(C(OCCN2CCN(CCCc3ccccc3)CC2)c2ccc(F)cc2)cc1`, in experiment [8], the Potency result is “inactive”. Besides, the Potency was 7430 nM (active) in experiment [2]; 13200 nM (active) in experiment [3]; 16600 nM (active) in experiment [4]; 23500 nM (active) in experiment [5]; 7430 nM (active) in experiment [9]; 10500 nM (active) in experiment [7].
As to `NCC1(CC(=O)O)CCCCC1`, the Potency entry in [4] and in experiment [6] was “inactive” throughout. Besides, the viability in experiment [5] was 140%. Moreover, the Potency in experiment [7] is 16600 nM (active).
`CNC(=O)c1ccc(N2C(=S)N(c3ccc(C#N)c(C(F)(F)F)c3)C(=O)C23CCC3)cc1F`: the Potency in [2] is 2960 nM (active); in experiment [3], 1320 nM (active); in experiment [6], 8330 nM (active); in [9] it was 1050 nM (active); in experiment [7], 7430 nM (active).
Take `C[C@@H]1O[C@@H](O[C@H]2C[C@@H](O)[C@]3(CO)[C@H]4[C@H](O)C[C@]5(C)[C@@H](C6=CC(=O)OC6)CC[C@]5(O)[C@@H]4CC[C@]3(O)C2)[C@H](O)[C@H](O)[C@H]1O`: the Potency in [8] was 46.9 nM (active); in experiment [1], 59 nM (active); in [2] it was 14.8 nM (active); in experiment [3], 23.5 nM (active); in experiment [5], 59 nM (active); in experiment [6], 20.9 nM (active). For the same molecule, the Potency is 18.7 nM (active) in [9], 11.8 nM (active) in [10] and 18.7 nM (active) in experiment [7].
Turning to `CC(O)(CS(=O)(=O)c1ccc(F)cc1)C(=O)Nc1ccc(C#N)c(C(F)(F)F)c1` (configuration not stated), the Potency was 1480 nM (active) in [8]; 743 nM (active) in experiment [2]; 332 nM (active) in [3]; 3320 nM (active) in experiment [4]; 743 nM (active) in experiment [6]; 93.5 nM (active) in [9]. The Potency is 4180 nM (active) in experiment [10] and 590 nM (active) in experiment [7].
Regarding `N[C@@H](Cc1ccc(N(CCCl)CCCl)cc1)C(=O)O`, the Potency in [8] was 5260 nM (active); in [1], 16600 nM (active); in [2], 662 nM (active); in [3], 9350 nM (active); in experiment [4] it was 13200 nM (active); in experiment [5], 26400 nM (active). The Potency was 16600 nM (active) in experiment [6], 1180 nM (active) in experiment [9], 935 nM (active) in experiment [10] and 3720 nM (active) in [7].
